Data from PubChem BioAssay AID1159580 (chemical genetic matrix, 2015).
Values joined by “and” are separate entries in the source; they are usually repeats but may differ in a detail not shown here. Equal values may be shown once. The campaign covered roughly 5,500 compounds. About 2,000 (36%) were called active. Roughly 18% stayed inconclusive and do not appear here. No stated cut-off is given here; in the data, active means normalized growth mostly below about 0.91 (no sharp cut-off); inconclusive means no clear call, values can overlap the other calls; inactive means mostly above about 0.92. The list shows a part of the results.

Assay: chemical genetic growth profiling, strain panel (AID 1159580);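 further: tested at 20 µM; growth read once vehicle control cultures reached saturation at 30 °C; 1 = growth at the plate median or of vehicle wells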
Details: S. cerevisiae deletion strains, growth OD

Measured: normalized growth

COc1ccc(-c2cc(=O)c3c(O)cc(O)cc3o2)cc1
active: locus YHR079C, strain IRE1, stronger effect = lower value 0.847 | locus YJR066W, strain TOR1, stronger effect = lower value 0.792
inactive: locus YAL013W, strain DEP1, stronger effect = lower value 1.01 | locus YAL021C, strain ccr4, stronger effect = lower value 0.967 | locus YAL026C, strain drs2, stronger effect = lower value 0.975 | locus YAL030W, strain snc1, stronger effect = lower value 1 | locus YBL061C, strain skt5, stronger effect = lower value 1 | locus YBR009C, strain hhf1, stronger effect = lower value 0.939 | locus YBR021W, strain FUR4, stronger effect = lower value 1.02 | locus YBR023C, strain chs3, stronger effect = lower value 0.961 | locus YBR171W, strain sec66, stronger effect = lower value 0.999 | locus YBR229C, strain ROT2, stronger effect = lower value 1 | locus YBR231C, strain swc5, stronger effect = lower value 0.981 | locus YBR279W, strain paf1, stronger effect = lower value 0.977 | locus YCL011C, strain gbp2, stronger effect = lower value 0.958 | locus YCL016C, strain dcc1, stronger effect = lower value 0.955 | locus YCL029C, strain bik1, stronger effect = lower value 0.976 | locus YCL069W, strain vba3, stronger effect = lower value 0.967 | locus YCR088W, strain abp1, stronger effect = lower value 0.987 | locus YDL005C, strain med2, stronger effect = lower value 1.02 | locus YDL035C, strain GPR1, stronger effect = lower value 1.03 | locus YDL040C, strain nat1, stronger effect = lower value 0.996 | locus YDL074C, strain BRE1, stronger effect = lower value 0.95 | locus YDL101C, strain DUN1, stronger effect = lower value 0.978 | locus YDL185W, strain tfp1, stronger effect = lower value 0.963 | locus YDL192W, strain arf1, stronger effect = lower value 0.989 | locus YDR001C, strain nth1, stronger effect = lower value 0.988 | locus YDR069C, strain doa4, stronger effect = lower value 1.02 | locus YDR101C, strain arx1, stronger effect = lower value 0.985 | locus YDR137W, strain rgp1, stronger effect = lower value 0.87 | locus YDR159W, strain sac3, stronger effect = lower value 0.996 | locus YDR162C, strain NBP2, stronger effect = lower value 0.999 | locus YDR195W, strain ref2 1.1 | locus YDR297W, strain sur2, stronger effect = lower value 0.994 | locus YDR318W, strain mcm21, stronger effect = lower value 0.982 | locus YDR334W, strain swr1, stronger effect = lower value 0.992 | locus YDR335W, strain msn5, stronger effect = lower value 0.978 | locus YDR388W, stronger effect = lower value 0.979 | locus YDR392W, strain spt3, stronger effect = lower value 0.804 | locus YDR502C, strain sam2, stronger effect = lower value 0.984 | locus YEL003W, strain gim4, stronger effect = lower value 0.963 | locus YEL037C, strain rad23, stronger effect = lower value 0.994 | locus YEL061C, strain CIN8 (second series), stronger effect = lower value 0.988 | locus YEL061C, strain CIN8, stronger effect = lower value 0.987 | locus YER015W, strain faa2, stronger effect = lower value 0.964 | locus YER016W, strain bim1, stronger effect = lower value 1.01 | locus YER110C, stronger effect = lower value 0.972 | locus YER111C, strain swi4, stronger effect = lower value 1.01 | locus YER155C, strain BEM2 (second series), stronger effect = lower value 0.966 | locus YER155C, strain BEM2, stronger effect = lower value 0.991 | locus YER167W, strain BCK2, stronger effect = lower value 1 | locus YFR010W, strain ubp6, stronger effect = lower value 1.01 | locus YGL078C, strain dbp3, stronger effect = lower value 0.978 | locus YGL086W, strain mad1, stronger effect = lower value 0.989 | locus YGL167C, strain pmr1, stronger effect = lower value 1.01 | locus YGL173C, strain kem1, stronger effect = lower value 1.01 | locus YGL227W, strain vid30, stronger effect = lower value 0.99 | locus YGL240W, strain doc1, stronger effect = lower value 0.975 | locus YGL248W, strain PDE1, stronger effect = lower value 0.984 | locus YGL253W, strain hxk2, stronger effect = lower value 0.964 | locus YGR135W, strain pre9, stronger effect = lower value 0.984 | locus YGR252W, strain gcn5, stronger effect = lower value 1.04 | locus YHR013C, strain ard1, stronger effect = lower value 1.06 | locus YHR027C, strain rpn1, stronger effect = lower value 1.01 | locus YHR079C, strain IRE1 (second series), stronger effect = lower value 0.971 | locus YHR094C, strain hxt1, stronger effect = lower value 0.992 | locus YHR129C, strain ARP1, stronger effect = lower value 0.998 | locus YHR142W, strain chs7, stronger effect = lower value 0.914 | locus YHR200W, strain rpn10, stronger effect = lower value 0.979 | locus YIL066C, strain RNR3, stronger effect = lower value 1.01 | locus YIL073C, strain SPO22, stronger effect = lower value 0.942 | locus YIL125W, strain kgd1, stronger effect = lower value 0.996 | locus YIR030C, strain dcg1, stronger effect = lower value 0.981 | locus YJL092W, strain hpr5, stronger effect = lower value 0.983 | locus YJL095W, strain BCK1 (second series), stronger effect = lower value 0.998 | locus YJL115W, strain asf1, stronger effect = lower value 1 | locus YJL129C, strain trk1, stronger effect = lower value 0.946 | locus YJL134W, strain LCB3, stronger effect = lower value 1 | locus YJL154C, strain vps35, stronger effect = lower value 0.999 | locus YJL164C, strain tpk1, stronger effect = lower value 0.931 | locus YJL166W, strain qcr8, stronger effect = lower value 0.965 | locus YJL168C, strain set2, stronger effect = lower value 0.999 | locus YJL187C, strain SWE1 (second series), stronger effect = lower value 0.979 | locus YJL187C, strain SWE1, stronger effect = lower value 1.01 | locus YJR043C, strain POL32, stronger effect = lower value 1.04
1.01 (inactive) and 0.823 (active): locus YHR030C, strain SLT2, stronger effect = lower value
0.957 (inactive) and 0.879 (active): locus YJL095W, strain BCK1, stronger effect = lower value
